This passage reports log2 fold change results from the supplement of paper PMC10849652.

Targets with a hit are over-represented here; the source holds about 8,800 in all. About 0.5% of all pairs of compound and target were hits. Values without a mark were called inactive.

Sequence of UniProt Q01628 (Q01628 whole entry, looked up): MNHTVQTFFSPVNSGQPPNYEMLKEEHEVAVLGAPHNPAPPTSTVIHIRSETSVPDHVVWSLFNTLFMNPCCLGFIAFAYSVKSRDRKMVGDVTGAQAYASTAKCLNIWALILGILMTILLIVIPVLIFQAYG
Sequence of UniProt Q99729 (Q99729 whole entry, looked up): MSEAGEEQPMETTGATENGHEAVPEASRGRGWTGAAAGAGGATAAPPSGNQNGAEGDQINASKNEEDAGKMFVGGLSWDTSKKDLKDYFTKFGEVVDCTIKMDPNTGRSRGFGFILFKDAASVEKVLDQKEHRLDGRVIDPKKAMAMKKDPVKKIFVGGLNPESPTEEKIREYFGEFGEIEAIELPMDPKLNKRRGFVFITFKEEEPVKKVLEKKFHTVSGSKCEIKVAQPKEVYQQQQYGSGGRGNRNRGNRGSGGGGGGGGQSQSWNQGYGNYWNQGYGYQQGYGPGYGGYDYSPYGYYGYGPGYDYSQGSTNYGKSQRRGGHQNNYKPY
Sequence of UniProt Q6AI08 (Q6AI08 whole entry, looked up): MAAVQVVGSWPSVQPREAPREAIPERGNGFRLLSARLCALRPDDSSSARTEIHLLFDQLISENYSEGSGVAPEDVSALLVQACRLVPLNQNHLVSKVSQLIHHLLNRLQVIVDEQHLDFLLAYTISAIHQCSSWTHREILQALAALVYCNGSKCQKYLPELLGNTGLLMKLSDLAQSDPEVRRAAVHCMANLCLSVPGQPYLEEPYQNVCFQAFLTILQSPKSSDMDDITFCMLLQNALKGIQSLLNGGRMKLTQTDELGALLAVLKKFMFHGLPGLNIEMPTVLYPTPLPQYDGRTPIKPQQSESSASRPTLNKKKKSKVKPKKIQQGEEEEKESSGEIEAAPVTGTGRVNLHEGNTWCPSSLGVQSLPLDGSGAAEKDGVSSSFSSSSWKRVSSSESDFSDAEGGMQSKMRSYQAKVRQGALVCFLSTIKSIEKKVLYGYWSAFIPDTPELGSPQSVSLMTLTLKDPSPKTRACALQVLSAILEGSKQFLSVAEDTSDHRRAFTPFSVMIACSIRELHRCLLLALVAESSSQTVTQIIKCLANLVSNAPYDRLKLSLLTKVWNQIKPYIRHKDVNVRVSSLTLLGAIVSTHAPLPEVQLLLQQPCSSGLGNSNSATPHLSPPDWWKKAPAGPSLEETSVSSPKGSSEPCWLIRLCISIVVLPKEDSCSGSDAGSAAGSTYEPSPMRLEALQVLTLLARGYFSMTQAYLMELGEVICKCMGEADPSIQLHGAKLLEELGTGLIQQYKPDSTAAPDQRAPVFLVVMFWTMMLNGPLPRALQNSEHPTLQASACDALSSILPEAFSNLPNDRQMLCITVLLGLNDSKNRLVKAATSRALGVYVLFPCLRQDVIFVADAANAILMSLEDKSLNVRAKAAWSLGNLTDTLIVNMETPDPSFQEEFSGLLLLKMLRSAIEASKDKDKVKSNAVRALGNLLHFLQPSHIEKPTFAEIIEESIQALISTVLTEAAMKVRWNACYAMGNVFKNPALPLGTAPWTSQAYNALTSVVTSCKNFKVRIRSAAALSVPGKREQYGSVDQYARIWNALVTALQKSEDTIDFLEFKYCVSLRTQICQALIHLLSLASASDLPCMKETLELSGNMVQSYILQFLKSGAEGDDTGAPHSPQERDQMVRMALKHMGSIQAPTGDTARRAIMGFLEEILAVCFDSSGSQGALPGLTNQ
Sequence of UniProt Q58FG1 (Q58FG1 whole entry, looked up): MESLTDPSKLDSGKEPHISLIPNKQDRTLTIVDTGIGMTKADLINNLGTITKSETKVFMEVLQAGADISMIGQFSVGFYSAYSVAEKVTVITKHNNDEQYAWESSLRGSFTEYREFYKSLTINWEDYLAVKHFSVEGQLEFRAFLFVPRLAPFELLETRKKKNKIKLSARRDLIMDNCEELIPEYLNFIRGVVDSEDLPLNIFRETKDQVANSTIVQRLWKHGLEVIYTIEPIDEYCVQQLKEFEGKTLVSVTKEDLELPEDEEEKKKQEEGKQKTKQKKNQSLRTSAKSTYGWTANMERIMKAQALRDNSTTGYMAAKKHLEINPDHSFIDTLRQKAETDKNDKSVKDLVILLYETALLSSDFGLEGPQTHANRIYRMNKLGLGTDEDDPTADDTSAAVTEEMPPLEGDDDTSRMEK
Sequence of UniProt Q16891 (Q16891 whole entry, looked up): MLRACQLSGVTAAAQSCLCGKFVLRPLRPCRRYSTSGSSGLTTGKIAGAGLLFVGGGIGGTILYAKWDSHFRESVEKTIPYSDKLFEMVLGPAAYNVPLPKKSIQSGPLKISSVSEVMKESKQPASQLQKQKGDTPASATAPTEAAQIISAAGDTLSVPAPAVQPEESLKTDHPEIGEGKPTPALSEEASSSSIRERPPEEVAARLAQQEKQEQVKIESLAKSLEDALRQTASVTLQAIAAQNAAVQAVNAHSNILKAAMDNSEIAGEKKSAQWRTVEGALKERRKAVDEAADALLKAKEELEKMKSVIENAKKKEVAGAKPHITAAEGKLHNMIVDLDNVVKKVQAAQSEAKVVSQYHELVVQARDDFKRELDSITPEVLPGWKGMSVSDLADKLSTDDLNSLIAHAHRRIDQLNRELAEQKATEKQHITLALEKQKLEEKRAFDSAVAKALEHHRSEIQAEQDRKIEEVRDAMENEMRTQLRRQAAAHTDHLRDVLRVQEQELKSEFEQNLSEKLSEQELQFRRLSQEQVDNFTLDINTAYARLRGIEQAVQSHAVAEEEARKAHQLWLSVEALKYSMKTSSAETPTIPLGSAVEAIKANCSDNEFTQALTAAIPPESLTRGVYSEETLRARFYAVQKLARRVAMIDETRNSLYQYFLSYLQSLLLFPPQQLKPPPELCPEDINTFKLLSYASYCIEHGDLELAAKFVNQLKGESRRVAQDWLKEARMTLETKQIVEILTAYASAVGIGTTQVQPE
Sequence of UniProt Q13418 (Q13418 whole entry, looked up): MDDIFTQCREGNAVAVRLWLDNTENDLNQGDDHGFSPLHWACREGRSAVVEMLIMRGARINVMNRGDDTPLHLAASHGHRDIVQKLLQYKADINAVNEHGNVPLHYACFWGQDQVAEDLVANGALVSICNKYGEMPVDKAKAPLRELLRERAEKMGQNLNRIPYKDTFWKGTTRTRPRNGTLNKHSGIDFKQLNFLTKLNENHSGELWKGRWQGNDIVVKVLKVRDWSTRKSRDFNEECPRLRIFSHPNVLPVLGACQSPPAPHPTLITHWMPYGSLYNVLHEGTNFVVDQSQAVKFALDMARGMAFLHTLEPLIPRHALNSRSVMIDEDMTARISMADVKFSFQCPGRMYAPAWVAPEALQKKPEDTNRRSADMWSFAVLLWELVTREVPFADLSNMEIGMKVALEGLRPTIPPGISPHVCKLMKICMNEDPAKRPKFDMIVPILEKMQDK
Sequence of UniProt P23677 (P23677 whole entry, looked up): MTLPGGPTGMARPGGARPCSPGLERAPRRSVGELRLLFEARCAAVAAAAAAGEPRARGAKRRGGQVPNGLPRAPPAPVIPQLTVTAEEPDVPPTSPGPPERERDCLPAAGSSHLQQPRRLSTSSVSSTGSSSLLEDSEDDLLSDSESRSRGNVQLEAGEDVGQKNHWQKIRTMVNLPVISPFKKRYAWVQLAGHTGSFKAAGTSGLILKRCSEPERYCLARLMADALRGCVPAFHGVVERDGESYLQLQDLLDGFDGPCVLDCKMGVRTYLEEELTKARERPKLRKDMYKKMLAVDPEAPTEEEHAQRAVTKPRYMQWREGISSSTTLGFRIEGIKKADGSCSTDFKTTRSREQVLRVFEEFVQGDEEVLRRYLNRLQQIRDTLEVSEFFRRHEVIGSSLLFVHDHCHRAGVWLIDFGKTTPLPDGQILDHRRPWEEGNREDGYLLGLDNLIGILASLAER
Sequence of UniProt P55795 (P55795 whole entry, looked up): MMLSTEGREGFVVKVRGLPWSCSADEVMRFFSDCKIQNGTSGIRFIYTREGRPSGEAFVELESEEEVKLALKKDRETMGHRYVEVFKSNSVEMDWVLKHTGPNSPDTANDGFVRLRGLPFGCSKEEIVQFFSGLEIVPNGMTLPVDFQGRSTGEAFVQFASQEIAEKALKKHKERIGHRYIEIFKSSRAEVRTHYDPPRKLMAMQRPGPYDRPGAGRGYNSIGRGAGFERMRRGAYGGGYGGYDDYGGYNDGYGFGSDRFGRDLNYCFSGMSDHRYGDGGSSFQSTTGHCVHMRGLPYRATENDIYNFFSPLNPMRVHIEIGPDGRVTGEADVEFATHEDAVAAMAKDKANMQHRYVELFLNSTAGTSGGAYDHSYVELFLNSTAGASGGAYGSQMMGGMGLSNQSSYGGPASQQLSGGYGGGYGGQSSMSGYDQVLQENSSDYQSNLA
Sequence of UniProt Q14145 (Q14145 whole entry, looked up): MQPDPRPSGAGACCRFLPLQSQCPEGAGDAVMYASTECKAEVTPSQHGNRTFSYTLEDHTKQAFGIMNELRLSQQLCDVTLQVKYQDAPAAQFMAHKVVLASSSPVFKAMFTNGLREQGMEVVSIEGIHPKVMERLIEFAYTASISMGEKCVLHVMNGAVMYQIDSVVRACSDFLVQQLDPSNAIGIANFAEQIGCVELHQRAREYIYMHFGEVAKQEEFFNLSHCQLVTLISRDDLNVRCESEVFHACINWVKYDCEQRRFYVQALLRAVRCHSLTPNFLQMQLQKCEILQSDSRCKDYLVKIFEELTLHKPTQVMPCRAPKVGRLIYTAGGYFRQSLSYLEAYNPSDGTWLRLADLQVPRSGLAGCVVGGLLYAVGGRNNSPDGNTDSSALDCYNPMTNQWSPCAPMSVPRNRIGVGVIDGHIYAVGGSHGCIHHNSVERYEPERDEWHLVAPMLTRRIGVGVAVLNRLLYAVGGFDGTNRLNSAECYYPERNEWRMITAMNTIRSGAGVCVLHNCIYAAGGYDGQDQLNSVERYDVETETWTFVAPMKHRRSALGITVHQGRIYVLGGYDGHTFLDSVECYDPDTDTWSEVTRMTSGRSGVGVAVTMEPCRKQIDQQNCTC

Compound in this assay: CC1=C2C(=CC=C1)N=C(N(C2=O)C3=CC=CC=C3C)CN4C=NC5=C(N=CN=C54)N
The assay is described as follows: log2 fold change, soluble protein after heating vs DMSO (PISA); higher = thermal stabilisation; K562 lysate, 10 uM; active = over 0.2 and 3.5 SD of the protein, either way, in both replicates (recomputed). In short, it runs like this: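 Following dounce homogenisation of K562 pellets in PBS pH 7.4 with 1 mM MgCl2, crude extract at 1 mg/mL protein was incubated for 30 min with 10 μM compound. Aliquots were then heated for 3 min over 48°C-58°C and pooled, NP-40 was added to 0.5% at 4°C, and soluble protein was recovered as the supernatant at 21,000xg for 90 min. Channel-sum-equalised TMTpro 16plex LC-MS/MS quantified this protein. Each value, from duplicates, is a log-two fold change in thermal stability relative to solvent controls.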
With GSTZ1 (UniProt G3V4T6), the log2 fold change is -0.036.
With GSK3A (UniProt P49840) the figure was -0.059; with HADHB (UniProt P55084), 0.105; with HNRNPD isoform 3 (UniProt Q14103), 0.
The figure for GSTM4 (UniProt Q03013) is 0.03; for HNRNPAB isoform 3 (UniProt Q99729) it is -0.025.
The figure for HMGB1 (UniProt P09429) is 0.032; for GTPBP2 (UniProt Q9BX10) it is 0.025; for HK2 (UniProt P52789) it is 0.043.
Consider HNRNPH2 (UniProt P55795), for which the log2 fold change is 0.
With IMPDH1 isoform 6 (UniProt P20839) the figure was -0.009; with KBTBD2 (UniProt Q8IY47), 0.025.
The figure for ILK (UniProt Q13418) is 0.004.
With HDLBP, A0A024R4E5 the figure was 0.017.
Consider HNRNPM (UniProt M0QZM1), for which the log2 fold change was -0.01.
Turning to KEAP1 (UniProt Q14145), the log2 fold change is 0.014.
For GMDS (UniProt O60547), the log2 fold change is 0.042.
IMPDH2 (UniProt P12268): the log2 fold change was -0.007.
The figure for GTF2A1 (UniProt P52655) is -0.01; for KHDRBS1 (UniProt Q07666) it is 0; for HAUS2 (UniProt Q9NVX0) it is 0.077.
Consider INTS1 (UniProt Q8N201), for which the log2 fold change is -0.045.
With HEATR6 (UniProt Q6AI08), the log2 fold change is 0.05.
As to HSPB1 (UniProt P04792), the log2 fold change was 0.002.
The figure for HLTF (UniProt Q14527) is -0.065; for IGF2BP3 (UniProt O00425) it is 0.009; for ICAM2 (UniProt P13598) it is -0.006.
The figure for HSP90AA4P (UniProt Q58FG1) is -0.008; for IMMT (UniProt Q16891) it is 0.017.
Take IMMT (UniProt C9J406): the log2 fold change is 0.049.
With ITPKA (UniProt P23677) the figure was -0.017.
With IFITM3 (UniProt Q01628), the log2 fold change is -0.118.
As to HSPA8 (UniProt E9PK54), the log2 fold change was -0.031.
